Hit rate of the full screen: of about 96,000 compounds, about 19,000 (20%) were called active.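 How the source made its calls: active means blocking of liver enzyme CYP2C9 beyond about 50% at 5 µM (limit read from the data); inactive means the rest.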 Not all results are given here.
These compounds were tested against Cytochrome P450 2C9 (Homo sapiens) (UniProt P11712) (assay: blockers of cytochrome P450 2C9 activity – biochemical, luminescence, ADME assay, primary screen (AID 777)). Settings: CYP2C9 Supersomes, luciferin-H conversion, at 5 µM, stronger effect = higher value.
Chain of Cytochrome P450 2C9 (Homo sapiens) (P11712 whole entry, looked up): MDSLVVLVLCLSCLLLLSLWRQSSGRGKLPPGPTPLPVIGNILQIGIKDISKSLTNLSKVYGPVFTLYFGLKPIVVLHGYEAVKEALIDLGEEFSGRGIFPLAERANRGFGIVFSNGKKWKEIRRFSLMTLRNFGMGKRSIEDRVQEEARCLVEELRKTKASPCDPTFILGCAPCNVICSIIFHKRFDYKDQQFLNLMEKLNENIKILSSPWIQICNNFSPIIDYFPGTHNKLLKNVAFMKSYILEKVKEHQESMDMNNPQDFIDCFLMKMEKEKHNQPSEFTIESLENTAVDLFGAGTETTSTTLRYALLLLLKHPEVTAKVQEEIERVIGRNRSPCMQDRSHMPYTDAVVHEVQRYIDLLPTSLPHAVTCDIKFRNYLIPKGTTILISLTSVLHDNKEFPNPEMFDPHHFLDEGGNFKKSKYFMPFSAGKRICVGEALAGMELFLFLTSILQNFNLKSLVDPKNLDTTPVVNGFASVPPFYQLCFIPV

Row | Structure (SMILES) | inhibition
1 | Cn1c(COc2ccc(Cl)cc2)nc2ccccc2c1=O | 43.9% (inactive)
2 | CCOC(=O)N1CCN(c2c(NCCCN3CCCC(C)C3)c(=O)c2=O)CC1 (stereo unspecified) | 18.1% (inactive)
3 | COc1ccc(-c2nc(CS(=O)CC(=O)NCc3cccnc3)c(C)o2)cc1OC (stereo unspecified) | 47.2% (inactive)
4 | O=C(/C=C/c1cc2c(cc1Br)OCO2)NCc1ccc(Cl)cc1 | -6.4% (inactive)
5 | CCOC(=O)c1cnc(SCc2nc(N)nc(Nc3ccc(OC)cc3)n2)nc1N | 40.5% (inactive)
6 | CCCC(=O)Nc1cc(OCC)c(NC(=O)NC2CCCCC2)cc1OCC | 4.7% (inactive)
7 | COc1ccccc1CCNC(=O)c1cnccn1 | -35.8% (inactive)
8 | Cc1ccc(S(=O)(=O)NCC(=O)N(CC(=O)NC(C)(C)C)Cc2cccs2)cc1 | -0.5% (inactive)
9 | O=C(C1CCC1)N1CCc2cc(S(=O)(=O)NCc3cccnc3)ccc21 | 32.9% (inactive)
10 | CCc1c(C)nc2ncnn2c1N1CCC(C(=O)NCc2ccc3c(c2)OCO3)CC1 | 12.9% (inactive)
11 | CCOC(=O)C(=O)Nc1nc(-c2ccccc2)c(CC)s1 | 2.4% (inactive)
12 | CCC1CCCCN1CCNS(=O)(=O)c1ccc2c(c1)CCN2C(C)=O (stereo unspecified) | 15.6% (inactive)
13 | CCCCNC(=O)CCn1c(=S)[nH]c2cc3c(cc2c1=O)OCO3 | 36.3% (inactive)
14 | COC(=O)c1ccc(NC(=O)CN(c2ccc(C)cc2)S(=O)(=O)c2c(C)n[nH]c2C)cc1 | 91.4% (active)
15 | CCCCNC(=O)OC(C)CNC(=O)OC (stereo unspecified) | -7.6% (inactive)
16 | O=C1c2ccccc2C(=O)N1CCCc1nc(-c2ccccc2)no1 | 24.2% (inactive)
17 | CC(CN1CCOCC1)c1ccccc1 (stereo unspecified) | 2.7% (inactive)
18 | CC(C)n1c(C(O)c2ccccc2)nc2ccccc21 (stereo unspecified) | -0.4% (inactive)
19 | COc1ccc(OC)c2c1sc(=NC(=O)CN1C(=O)CCC1=O)n2C | 2.3% (inactive)
20 | Cc1cc(C)c(S(=O)(=O)N2C=CC(C(F)(F)F)=NCC2)c(C)c1 | 13.2% (inactive)
21 | Cc1cccc(Nc2ccccc2C(=O)NCc2ccco2)c1C | 27.2% (inactive)
22 | N/C(=N\OC(=O)Nc1ccc(Cl)c(Cl)c1)c1ncc(C(F)(F)F)cc1Cl | -6.7% (inactive)
23 | Cc1ccc(-c2nc(CS(=O)CC(=O)N3CCN(c4ncccn4)CC3)c(C)o2)cc1 (stereo unspecified) | 79% (active)
24 | CCOC(=O)N1CCC(C(N)=O)CC1 | -7.1% (inactive)
25 | O=C(Cn1ccc([N+](=O)[O-])n1)NCc1cccs1 | -1.6% (inactive)
26 | Cc1cc(S(=O)(=O)NC2CCCCC2)ccc1OCC(=O)NCc1cccnc1 | 81.1% (active)

Row | Structure (SMILES) | inhibition
27 | O=C(O)C1CC=CCC1C(=O)Nc1ccccc1C(=O)N1CCN(c2ccccc2)CC1 (stereo unspecified) | 6% (inactive)
28 | CCN(CC)S(=O)(=O)c1ccc2nc(CSc3nnnn3-c3ccc(O)cc3)[nH]c2c1 | 97.3% (active)
29 | COc1cccc(N2C(=O)C3CCCN3C2c2ccc(F)cc2)c1 (stereo unspecified) | -9.4% (inactive)
30 | COc1ccc2oc(C)c(NC(C)=O)c2c1 | -8.9% (inactive)
31 | Cc1nn(C)cc1/C=N/NC(=O)c1sc2ccccc2c1Cl | 23.6% (inactive)
32 | O=c1c([N+](=O)[O-])cc(C(F)(F)F)cn1Cc1cccc(Cl)c1 | 23.9% (inactive)
33 | CCOC(=O)c1c(-n2cnnn2)sc(C)c1C | 10.3% (inactive)
34 | O=C(/C=C/c1ccccc1)c1ccoc1 | 15.1% (inactive)
35 | Clc1cccc(-c2nc3nc4ccccc4nc3n2Cc2ccco2)c1 | 52.8% (active)
36 | Cc1c(C=O)c2ccccn2c1C(=O)c1ccncc1 | 40.3% (inactive)
37 | COCc1nc2ccccc2n1Cc1ccccc1Br | 14.7% (inactive)
38 | C=CCN(C(=O)Nc1ccc2oc(C)nc2c1)c1ccccc1 | 22.8% (inactive)
39 | CCCNS(=O)(=O)c1ccc(CCC(=O)NCc2cccnc2)cc1 | 76.8% (active)
40 | CC(C)Cc1oc(C(=O)O)cc1CN | -3.5% (inactive)
41 | COc1ccc(C(=O)Nc2ccc(S(=O)(=O)NC(C)C)cc2)cc1 | 34.1% (inactive)
42 | Cc1ccc(C(=O)NNC(=O)c2cc3cc4ccccc4nc3s2)cc1 | 6.6% (inactive)
43 | O=C(Nc1cccc(C(=O)N2CCCC2)c1)c1ccccc1 | 31.3% (inactive)
44 | CCOc1ccc(C(=O)NC2CCN(S(=O)(=O)CC)CC2)cc1 | 2.4% (inactive)
45 | Cc1cc(C)cc(NC(=O)c2cccc(NC(=O)C3C4CC5OC(=O)C3C5C4)c2)c1 (stereo unspecified) | -1.1% (inactive)
46 | CCC1CCCCN1CCCNC(=O)Cn1nc(-c2ccccc2)ccc1=O (stereo unspecified) | 9.1% (inactive)
47 | O=C(NCCc1ccccc1)c1ccc(NC2=NC3CS(=O)(=O)CC3S2)cc1 (stereo unspecified) | 0.2% (inactive)
48 | Cc1ccnc(SCCn2c(Br)nc3c2c(=O)[nH]c(=O)n3C)n1 | -6.9% (inactive)
49 | CCOc1ccc(CNC(=O)C2CCC(=O)N2C2CCCC2)cc1OC (stereo unspecified) | 4.4% (inactive)
50 | Cc1ccc2c(c1)C(O)(CC(=O)c1cccnc1)C(=O)N2 (stereo unspecified) | 8.4% (inactive)
51 | Cc1noc(C)c1C(=O)Nc1ccccn1 | 3.8% (inactive)
52 | Cc1ccc(CNC(=O)C2CC(=O)N(C3CCCCCCC3)C2)cc1 (stereo unspecified) | -1.3% (inactive)

Row | Structure (SMILES) | inhibition
53 | CCCCNC(=O)C(=O)c1ccccc1NC(C)=O | 15.4% (inactive)
54 | O=C(Cn1c(-c2ccc(Cl)cc2)noc1=O)N1CCN(c2ccccc2F)CC1 | 1.4% (inactive)
55 | O=C(Nc1nnc(SCc2c(Cl)cccc2Cl)s1)C1CCCO1 (stereo unspecified) | -65.7% (inactive)
56 | COc1cccc(C(=O)Nc2c3c(nn2-c2cccc(C)c2C)CS(=O)(=O)C3)c1OC | -6.7% (inactive)
57 | CCOC(=O)c1ccn(-c2nc(-c3ccco3)cc(C(F)(F)F)n2)n1 | 62% (active)
58 | CCN(CC)S(=O)(=O)c1ccc(NC(=O)CN(c2cccc(F)c2)S(C)(=O)=O)cc1 | 97.6% (active)
59 | CC(=O)c1sc(NC(=O)c2cccc3ccccc23)nc1C | -22.6% (inactive)
60 | CC(=O)Cc1nsc(NC(=O)c2ccc(COc3ccc(C)cc3)o2)n1 | 64.4% (active)
61 | Fc1ccc(CSc2nnc(-c3cc4c(s3)-c3ccccc3CC4)o2)cc1 | 52.4% (active)
62 | CN(C)/C=C/c1c(C#N)c(=O)ncn1Cc1ccccc1 | 3.3% (inactive)
63 | COc1ccc(C)cc1S(=O)(=O)NC1CCCCC1 | 22.8% (inactive)
64 | CCC(C)NC(=O)CCCc1ccccc1 (stereo unspecified) | -17.4% (inactive)
65 | Oc1c(C(c2ccccn2)N2CCOCC2)ccc2cccnc12 (stereo unspecified) | -11.4% (inactive)
66 | CCNC(=S)N1CCN(C(=O)c2ccco2)CC1 | 1.2% (inactive)
67 | CCN(CC)C(=O)CC1(c2ccccc2OC)CCOC(C(C)C)C1 (stereo unspecified) | 17% (inactive)
68 | CCC(C)(C)n1nnnc1C(c1cccs1)N1CCN(c2nc3ccccc3s2)CC1 (stereo unspecified) | 71% (active)
69 | O=C(NC1CCCCC1)n1c(=O)oc2cc(S(=O)(=O)N3CCCCC3)ccc21 | -56.7% (inactive)
70 | CCN(CC)c1ccc2cc(C(=O)O)c(=O)oc2c1 | -7.5% (inactive)
71 | O=S(=O)(c1cccs1)N1CCc2ccccc2C1 | -206% (inactive)
72 | O=C(/C=C/NNC(=O)c1cccc(Br)c1)c1ccccc1 | 76.7% (active)
73 | CCCCOc1ccc(-c2ncc(C(=O)OCC)c(N)n2)cc1 | -19.4% (inactive)
74 | CCOc1ccc(-c2cn(S(=O)(=O)c3cccc4nsnc34)nc2N)cc1 | 62.6% (active)
75 | O=C(NC(Nc1nc2ccc([N+](=O)[O-])cc2s1)(C(F)(F)F)C(F)(F)F)c1ccccc1 | 97.4% (active)
76 | O=C(Cn1c(=S)nc2ccccn21)N1CCc2ccccc2C1 | 4.1% (inactive)
77 | O=C(Nc1ccccc1C(=O)N1CCOCC1)C1CCC(=O)N1C1CCCC1 (stereo unspecified) | -9.2% (inactive)
78 | Cc1ccoc1C(=O)Nc1cccc(Oc2ccccc2)c1 | 34% (inactive)

Row | Structure (SMILES) | inhibition
79 | CCCn1c(=O)c(-c2ccccc2)c(O)c2ccccc21 | 1.5% (inactive)
80 | N#CCSc1nc2c(c(=O)n1Cc1ccccc1)C1(CCCC1)Cc1ccccc1-2 | 36.9% (inactive)
81 | Cc1ccc(C(=O)N(CN2CCCC2=O)c2ccc(F)cc2)cc1 | -20% (inactive)
82 | COc1ccccc1NC(=O)CSc1nnc(-c2ccoc2C)n1CCc1ccccc1 | 43.7% (inactive)
83 | CN(C)/C=C(/C(=O)c1ccc(Cl)cc1)S(=O)(=O)c1ccccc1 | -9.5% (inactive)
84 | O=C(NC1CC2CCCC(C1)N2C(=O)N1CCCCC1)C1CCCCC1 (stereo unspecified) | 25.5% (inactive)
85 | COC(=O)C1C(=O)NCC1c1ccc(C)cc1 (stereo unspecified) | 17.3% (inactive)
86 | C=C(C)COc1ccc(-c2n[nH]c(C)c2-c2ccccc2)c(O)c1 | 26.2% (inactive)
87 | C=CCNC(=O)CSc1nc2sc(C)c(C)c2c(=O)[nH]1 | 58.1% (active)
88 | CCC(=O)N(Cc1ccccc1)c1ccccn1 | -7.1% (inactive)
89 | Cc1ccc2[nH]c(=O)c(COC(=O)c3ccccn3)cc2c1 | 8.6% (inactive)
90 | COc1ccc(CC(=O)Nc2sc(Cc3ccccc3)c(C)c2C(N)=O)cc1 | 20.4% (inactive)
91 | CS(=O)(=O)N(Cc1ccc(Cl)cc1)c1ccc(C(=O)NCCSCc2ccco2)cc1 | 74.1% (active)
92 | CN(C(=O)CSc1nnnn1-c1ccccc1)C1CCCCC1 | 36.3% (inactive)
93 | CS(=O)(=O)c1sc2nc(-c3ccccc3)cc(-c3ccccc3)c2c1N | 19% (inactive)
94 | CCc1ccccc1NC(=O)CSc1nnc([C@@H](NC(=O)OC(C)(C)C)C(C)CC)o1 (stereo partly specified) | 66.7% (active)
95 | O=C(NC1(C(F)(F)F)N=C2SCCN2C1=O)c1ccco1 (stereo unspecified) | -10% (inactive)
96 | O=C(CN1C(=O)CSc2ncccc21)N1CCOCC1 | 41.4% (inactive)
97 | CNC(=O)c1csc(-c2ccccc2)n1 | 13.2% (inactive)
98 | COc1cccc(-n2c(SCC(=O)NC3CCCCC3)nc3n[nH]c(C)c3c2=N)c1 | 19.4% (inactive)
99 | O=C(NCCCCCCNC(=O)NCc1ccco1)NCc1ccco1 | -11.1% (inactive)
100 | COc1ccc(S(=O)(=O)N2CCN(c3ncnc4c(-c5ccccc5)nsc34)CC2)cc1 | 51.9% (active)
101 | O=c1c2ccccc2nc2n1C1(CCCCC1)Cc1ccccc1-2 | 87.7% (active)
